Measured values from ChEMBL document CHEMBL4513216, “Probing the Open Global Health Chemical Diversity Library for Multistage-Active Starting Points for Next-Generation Antimalarials” (ACS Infect Dis, 2020).
Hit rate of the full screen: of about 65,000 compounds, about 2,100 (3.2%) showed an effect of 50% or more. The median lay at about -52%. This excerpt belongs to a sample that is enriched for strong results.

The compounds below were run on Plasmodium falciparum (assay: Screen against P. falciparum Asexual Blood Stage (ABS), at 5uM). Details: tested at 5 uM.
Format: functional, Dd2

Row | Structure (SMILES) | INHIBITION [%]
1 | CCc1noc(C)c1C(=O)N1CCCCC1Cn1cc(C)cn1 (centres undefined) | -104
2 | CN(C)c1ccc(C(=O)N2CCCC(n3cccn3)C2)cn1 (centres undefined) | -240
3 | Cc1cccc(C(=O)N2C[C@@H]3OCCN(CCN4CCCC4)[C@@H]3C2)n1 | -112
4 | NC(=O)C1CCN(c2nc3nccc(-c4cccnc4)c3c(=O)[nH]2)CC1 | -16.2
5 | O=C(O)Cn1nc(C2CC2)c2c(-c3cccs3)ccnc21 | -7.45
6 | O=C(c1cc(-c2ccn(CC3CC3)n2)n2ccccc12)N1CCOCC1 | 69.5
7 | CC1=C[C@@H](CN2CCN(C)CC2)[C@H](C(C)C)C[C@H]1Cc1nnc(C)o1 | 16.4
8 | CN1CCC(Oc2ccc(NC(=O)c3ccccc3Br)cc2)CC1 | -76
9 | Cc1cc(-c2nn(C)c(Cl)c2CN2Cc3ccccc3C(O)C2)no1 (centres undefined) | 53.8
10 | CN1CCC2(Cc3ccccc3CN(C(=O)CCN)C2)C1 (centres undefined) | -100
11 | O=C(N1CCN(CCO)CC1)C1(O)Cc2ccccc2C1 | -1.26
12 | COc1ccccc1C1(CNc2snc(Cl)c2C#N)CCOCC1 | 27
13 | Cc1occc1C(=O)N1C[C@@H]2CCCO[C@@H]2[C@H](NC(=O)CC2CC2)C1 | -27.2
14 | c1ccc2oc(CN3CCCC3c3noc(C4CC4)n3)nc2c1 (centres undefined) | 54.4
15 | CN1C(=O)CC(c2cnn(C)c2)C12CCN(C(=O)c1cscn1)CC2 (centres undefined) | -21.4
16 | CCc1c(C)nc2cc(C3CCN(Cc4cccc(F)c4)C3)nn2c1O (centres undefined) | 5.05
17 | CCN1CCCC(O)(c2nc(C)c(CCOc3ccccc3Cl)s2)CC1 (centres undefined) | 21
18 | c1ccc(OCCNCc2cccs2)nc1 | -79.1
19 | COC(=O)c1c(Cl)c(C)nc2onc(C)c12 | -117
20 | Cc1ccc(S(=O)(=O)N2C[C@H]3C[C@H](NC(=O)c4ccccn4)[C@H]3C2)cc1 | -55.2
21 | CC(CN1CCCC1=O)NC(=O)Nc1ccccc1Cn1cccn1 (centres undefined) | -4.06
22 | CSc1ncccc1C(=O)N1CCCC1c1ccc(C(=O)N(C)C)s1 (centres undefined) | -53.6
23 | Cc1cc(C)n(CC2CCCN2C(=O)c2ccc3c(c2)COC3)n1 (centres undefined) | -101
24 | NC(=O)C1(CCCc2ccccn2)CCCN(Cc2ccncc2)C1 (centres undefined) | -123
25 | Cc1ccc(C(CNCc2cccnc2)N2CCOCC2)s1 (centres undefined) | -0.0343
26 | COc1ccc(-c2nc(C)cc(SCC(N)=O)n2)cc1 | -104

Row | Structure (SMILES) | INHIBITION [%]
27 | Cc1nc(CN2CCCCC2CCc2ccc(O)cc2)no1 (centres undefined) | -168
28 | Cc1nc(C(=O)N(C)CC2CCCO2)nn1-c1ccccc1C(C)C (centres undefined) | -143
29 | Cc1cc(NC(=O)CN2CCCC2Cn2nc(C)nc2C)n(C)n1 (centres undefined) | -142
30 | CC(C)(C)c1nc(NS(=O)(=O)c2cccc(F)c2)no1 | -71.4
31 | CCN1CCn2c(C)cnc2C12CCN(C(=O)N(C)C)CC2 | 53
32 | O=C(CN1CCc2sccc2C1)Nc1ccnc2ccnn12 | -83.1
33 | COc1ccc(CN2C[C@H]3CC[C@](O)(c4ccc(C)cn4)[C@H]3C2)c(F)c1 | 17.3
34 | CCc1cccc(N2CCC(NC(=O)c3ccoc3C)CC2)c1 | -16.9
35 | CCCOc1c(Cl)cc(C(=O)N2CCOC23CCN(C)CC3)cc1Cl | -5.1
36 | CC(C)N1CCO[C@@H]2CN(S(=O)(=O)c3cccs3)CC[C@@H]2C1 | 52.1
37 | Cc1cc(C)c2cc(CNCc3ccccc3)c3nn(C)c(=O)n3c2c1 | 65.4
38 | Cc1cc(-c2cnc(N3CCSCC3)nc2C(C)C)on1 | 63.8
39 | CCC(=O)N1CCCC1c1nc(N(C)C)ncc1-c1ccc(Cl)cc1 (centres undefined) | 19.6
40 | Cc1cccc2nc(CNCc3cccc4c3OCCCO4)cn12 | 47.8
41 | CNS(=O)(=O)c1cccc(C(C)NCc2ccc(C)o2)c1 (centres undefined) | 23.3
42 | O=C(Nc1ccccn1)NC1CCN(c2ccccc2OC(F)F)C1 (centres undefined) | 8.94
43 | O=C1CC2(CCN(CC3CCOC3)CC2)c2ccccc2N1CC1CC1 (centres undefined) | 12.4
44 | CCc1cnc(N)nc1NCCn1cc(Cl)cn1 | 55.4
45 | Cc1noc(Cl)c1CCC(=O)N1CCN(c2ccccc2)CC1 | 53
46 | Cc1cccc(NC2CCN(C(=O)Nc3ccc(F)c(F)c3)CC2)n1 | -20.3
47 | Cc1cccc(-c2nccnc2C2CCN(C)CC2)c1C | 54.2
48 | Cc1cc(C)n(CC2CCCN2C(=O)c2cn[nH]c2C)n1 (centres undefined) | -90
49 | O=C(Cc1ccsc1)N1CCCC(c2n[nH]c3ncccc23)C1 (centres undefined) | -37.1
50 | CN1CCS(=O)(=O)[C@@H]2CCN(C(=O)c3ccccc3)CC[C@@H]21 | -102
51 | COc1ccc(CN2CCCC3(CCN(c4ccsc4)C3=O)C2)cc1 (centres undefined) | 62.3
52 | Cc1cnn(CC(C)NCc2c(C)nn(Cc3ccccc3)c2C)c1 (centres undefined) | 50.7

Row | Structure (SMILES) | INHIBITION [%]
53 | COc1ccc(-c2n[nH]c(C)c2CC(=O)NCC2CCOCC2)cc1 | 6.29
54 | CCc1noc(C2CCCCN2C(=O)c2cc(C)oc2C)n1 (centres undefined) | -14.9
55 | Cc1n[nH]c(NC(=O)c2ccc(COCC(F)(F)F)cc2)c1C | -94.3
56 | Cc1ccc2nc(C)cc(NCCNS(=O)(=O)c3cn(C)nc3C)c2c1 | 47.8
57 | CN(Cc1ccccc1)C(=O)CSc1ccc2c(c1)OCCO2 | -122
58 | CC(C)C(NC(N)=O)C(=O)NCc1ccc(N2CCCC2)nc1 (centres undefined) | -34.4
59 | Cc1ccc(NC2CCN(C(=O)c3ccc(C)o3)CC2)nn1 | 53.6
60 | Cc1c(C(=O)NCC2CCS(=O)(=O)C2)cnn1-c1ccccc1 (centres undefined) | -29.9
61 | CN(C)CC1(O)CCN(Cc2cnc3c(-c4ccccc4)cnn3c2)C1 (centres undefined) | 65
62 | CC(C)N(C)Cc1cncc2c1CCN(C(=O)c1ccccc1F)C2 | -44.1
63 | CN(C)c1nc(N)nc(CN2CCCC(c3ccccc3)CC2)n1 (centres undefined) | 54
64 | CSCc1ccc(CNC2CCCN(c3ccc(C)nn3)C2)o1 (centres undefined) | -38.5
65 | COc1cccc(-c2ncc(CN3C[C@H]4CC[C@@H](C3)N(C)C4=O)s2)c1 | -211
66 | CCOC(=O)C1CCN(C(=O)CN2CCCC2c2ccsc2)CC1 (centres undefined) | 50.9
67 | Cc1ccc(CNC2CCCc3c2cnn3Cc2ccccc2)s1 (centres undefined) | 16.3
68 | Cc1nc(CN2CCCN(CCOc3ccc(C#N)cc3)CC2)no1 | -71.7
69 | CC(C)=CCN1CCN(Cc2cc(C)c(O)c(C)c2)CC1CCO (centres undefined) | -36
70 | CC1CN(Cc2cccc(C#N)c2)CCN1c1ccc2nncn2n1 (centres undefined) | 50.9
71 | CN(Cc1ccccc1)CC1CC2(CO1)CN(Cc1cnn(C)c1)C2 (centres undefined) | 52.1
72 | Cc1ccc(CC(=O)N2CCC(Nc3ccc(C)nn3)CC2)cn1 | 18.7
73 | Cc1ccsc1C(Cc1ccccc1)NC(=O)CSCC(N)=O (centres undefined) | -9.21
74 | CC(C)(O)CN1CCN(C(=O)c2cccc3cccnc23)CC1 | 24.5
75 | Cc1nnc(NCC2(c3ccccc3)CCC2)c(C#N)c1C | -32.2
76 | Cn1cccc1C(=O)N1CCC2(CCN2c2ncccn2)C1 (centres undefined) | -28.5
77 | COc1cc(C)ccc1OCC(=O)Nc1ccnc(OCCN(C)C)c1 | -18.6
78 | CC1CCc2nn(CCNC(=O)Cc3ccc(F)cc3)c(=O)cc2C1 (centres undefined) | -65.3

Row | Structure (SMILES) | INHIBITION [%]
79 | CCN(CC)CCn1cnc(-c2ccccc2)c1-c1cnc(C)s1 | 54.2
80 | COCCN1C[C@@H]2[C@@H](OC)CCN(Cc3ccco3)[C@@H]2C1 | -1.85
81 | COc1ccc(-c2cc(CN)ccc2F)c(OC)c1OC | 13.4
82 | CNS(=O)(=O)c1cccc(C(C)NCc2ccco2)c1 (centres undefined) | 2.96
83 | CN(C)CCOCc1nnc2n1CCN(Cc1ccc(F)cc1)CC2 | -137
84 | COc1ccc2c(c1)C(NCCc1ncc(C)s1)CCCO2 (centres undefined) | -31.7
85 | CN1CC2(CCN(Cc3ccoc3)CC2)COc2ccccc2S1(=O)=O | 61.9
86 | CC(=O)NCC(=O)Nc1cc(C)n(-c2ccc(Cl)cc2Cl)n1 | -97
87 | Cn1ccnc1C(NCc1csc(Br)c1)c1ccccc1 (centres undefined) | 28.4
88 | Cn1cnnc1C1CCCN(C(=O)NCCCn2cccn2)C1 (centres undefined) | -205
89 | O=C(c1cc(-c2ccn(CC3CC3)n2)n2ccccc12)N1CCCO1 | -84.4
90 | CN(C)CCCNC(=O)c1ccc(N(C)S(C)(=O)=O)cc1Cl | -70.5
91 | COc1cn(-c2ccccc2)nc1C(=O)NCCN1CCCC(C)C1 (centres undefined) | -57.1
92 | Cn1cc(-c2nc(C3CCN(CC4CC4)CC3)cc3c2ncn3C)cn1 | -98.2
93 | O=C(Cc1c[nH]c2ccccc12)N1CCC(Nc2cccnn2)CC1 | -48
94 | COCCN1CCCC2(CCN(c3ccsc3)C2=O)C1 (centres undefined) | 16
95 | O=C(CN1CCC(C(=O)c2cc(F)ccc2F)CC1)NC1CCCC1 | -63.8
96 | CNS(=O)(=O)c1cccc(C(C)NCc2nccn2C(C)C)c1 (centres undefined) | -9.39
97 | O[C@H]1CC[C@@H](Cc2cc(-c3ccccn3)on2)O[C@@H]1CNCC1CC1 | -70.3
98 | Cc1cccc(NC(=O)c2[nH]nc(C(C)C)c2Br)n1 | 57.6
99 | Cc1cc(N2CCCC(N(C)C)C2)n2nccc2n1 (centres undefined) | -65.1
100 | CNS(=O)(=O)c1ccc(CNC(=O)Nc2cn[nH]c2)cc1 | -94.2
101 | CCN(CC)c1nc2ccsc2c(=O)n1CCC(=O)NC1CCCC1 | -39.2
102 | COCCN1Cc2ccccc2C2(CCN(C(=O)c3ccco3)CC2)C1 | -50.4
103 | Cc1cc(C)c2nc(C)c(C(=O)N3CCC(CCN(C)C)CC3)cc2c1 | -87.5
104 | CC(C)c1n[nH]c(C(=O)Nc2ccncc2)c1Br | -163
